Screening data (PubChem BioAssay)
Shown are actives, neighbours in structure and some others; about 3.2% of the full set was active somewhere.
FMDV inh: blocks foot and mouth disease virus; FMDV antiviral cell-based qHTS; Potency, µM (series often up to 57.9 µM), for the others: at the highest dose activity change, negative = inhibition, usual class: inhibitors; actives 1.2% (n = 410,000); AID 1159524; calls by dose curve; tested in HEK293T cells; also: read-out not given here; nearly all actives have a fitted effect of over 45% in size
MARV entry inh: blocks Marburg virus binding to or entry into cells | Marburg virus pseudotyped entry inhibition, cell reporter | Potency, µM (titrated, usually from 37.8 µM), for inactives: top-dose activity change, negative = inhibition, most hits filed as inhibitors | actives 1.8% (n = 300,000) | AID 540276; calls by dose curve; tested in HEK293 cells
Vaccinia mCherry: vaccinia inhibition (mCherry reporter); Vaccinia virus mCherry reporter infection, fluorescence; Potency, µM (series often up to 36.5 µM), inactives show at the top dose activity change, negative = inhibition, hits mostly inhibitors; actives 0.63% (n = 310,000); AID 720579; calls by dose curve; tested in A549 cells; also: nearly all actives have a fitted effect of over 35% in size
LASV entry inh: inhibitors of Lassa virus binding or cell entry. Lassa virus pseudotype entry inhibition, cell reporter. Potency, µM (doses to about 37.9 µM), without a hit: at the top dose activity change, negative = inhibition, actives largely listed as inhibitors. actives 1.2% (n = 300,000); calls by dose curve; tested in HEK293 cells; also: nearly all actives have a fitted effect of over 50% in size
Vaccinia Venus: vaccinia inhibition (Venus reporter); Vaccinia virus Venus reporter expression, fluorescence; AID 720580; Potency, µM (series often up to 36.5 µM), inactives show at the highest dose activity change, negative = inhibition, hits mostly inhibitors; actives 0.46% (n = 330,000); calls by dose curve; tested in A549 cells; also: nearly all actives have a fitted effect of over 30% in size
An asterisk follows results filed as active; i = inactive; u = inconclusive; x = not tested or not shown; [ ] = remark or other dose. % is scaled to controls: 0 for no effect and ±100 for the full control effect; potency is read from the fitted curve at half-maximal effect.

SMILES	FMDV inh	MARV entry inh	Vaccinia mCherry	LASV entry inh	Vaccinia Venus
CN1c2ccccc2C(C)(C)C12CC(c1cccc(S(=O)(=O)N3CCCC3)c1)=NO2 (stereo not given)	-24%	0.46µM*	i	0.52µM*	2%
O=C(/C=C/c1ccc(Cl)cc1)NCc1cccs1	4%	-3%	i	5.8µM*	-17%
Cc1ccoc1C(=O)Nc1ccc2ccccc2c1	u	u	-24%	10µM*	-23%
CCN(CC)c1ccc2cc(-c3nc4ccccc4[nH]3)c(=O)oc2c1	4.5µM*	u	2%	u	2%
CC(=O)C1=C(C)N(Cc2ccccc2)C(=O)N[C@H]1CCc1ccccc1	u	u	-30%	12µM*	-20%
Cc1ccc(-n2c(=O)c3c(C)c(C(=O)N(C)C)sc3n(CC(=O)N(C)c3ccccc3)c2=O)cc1C	-14%	x	-1%	8%[46.1 µM]	-4%
CC(C)Cc1nc2cc(NS(=O)(=O)N(C)C)cc(C(=O)N3CCSCC3)c2n1C	23%	x	-1%	x	1%
O=C(Nc1ccc(Br)cn1)c1ccc(COc2c(F)c(F)cc(F)c2F)o1	-16%	x	x	x	x
O=S(=O)(c1cccs1)N1CCN(c2ccc(O)cc2)CC1	-4%	u	4µM*	u	-21%
CO[C@H]1[C@H](NC(=O)c2ccsc2)c2ccccc2C12CCN(Cc1cccn1-c1ccccn1)CC2	-16%	x	-7%	x	1%
CN(C)S(=O)(=O)c1cccc(NC(=O)C2Cc3ccccc3CN2C(=O)c2ccco2)c1 (stereo not given)	14%	2%[46.1 µM]	-15%	-8%	0%
COc1ccc(NC(=O)CN2CCCC2)cc1	15%	1%	-12%	u	-13%
COc1ccc(N=C2S/C(=C\c3cc(C)n(C)c3C)C(=O)N2C)cc1	-14%	u	x	4.5µM*	-29%
Cc1cc(NC(=O)COC(=O)c2ccccc2OCCOc2ccccc2)ccc1Br	x	x	i	x	-9%
CCOc1ccc(CCN2C(=O)C(=O)N([C@@H](CC(C)C)CN3CCC[C@@H]3CN3C(=O)C(=O)NC[C@@H]3Cc3ccccc3)C[C@@H]2CC(C)C)cc1	u	x	-1%	x	13µM*
CCCCC[C@@H](/C=C/C1C(=O)C=C[C@H]1C/C=C\CCCC(=O)O)OC(C)=O (stereo not given in full)	35µM*	x	u	x	14%
CCN(CC)CCN(C(=O)c1ccc(S(=O)(=O)N(C)C2CCCCC2)cc1)c1nc2c(C)cccc2s1	u	u	-17%	u	-9%
CCc1cc2c(nc1CC)CCN(CC/C(C)=N/OC[C@@H](O)COCc1ccco1)C2	x	1%[14.2 µM]	x	x	x
CCN1C(=O)C[C@H](N2CCN(c3ccc(OC)cc3)CC2)C1=O	x	10%	x	x	x
N=c1n(Cc2ccccc2)c2ccccc2n1Cc1ccccc1	0%	u	-31%	u	u
COc1ccc(Cl)cc1C(=O)Nc1ccc([N+](=O)[O-])cc1Cl	x	x	-13%	x	-10%
O=C(CN1CCCCCC1)Nc1ccccc1Cl	10%	x	x	x	x
COc1ccc(/C=C/c2nccc3c2[nH]c2ccccc23)cc1	x	x	17%	x	-9%
CN(C)c1ccc(/C=C(\Cl)c2nc3ccccc3s2)cc1	10µM*	u	i	u	-14%
O=C(COc1ccccc1C(=O)Nc1ccccc1)Nc1ccc2ccccc2c1	x	x	-7%	x	-20%
SMILES	FMDV inh	MARV entry inh	Vaccinia mCherry	LASV entry inh	Vaccinia Venus
CCOC(=O)C1CCN(c2ncnc3c2oc2ccccc23)CC1	x	-7%	-21%	-23%	-3%
COc1ccc2c(c1)CCc1cnc(-n3ncc(C(=O)NCc4cc(C)no4)c3C3CC3)nc1-2	14%	x	u	x	-18%
Cc1ccc(C(=O)c2coc3ccc(O)c(CN4CCN(C)CC4)c23)cc1	-20%	23µM*	x	-17%	x
CC1CC(C)CN(CCCSc2ccccc2)C1 (stereo not given)	-2%	2.9µM*	-23%	u	-15%
CN1CCN(c2ccc([N+](=O)[O-])c3no[n+]([O-])c23)CC1	5µM*	0.56µM*	u	0.32µM*	u
COc1ccc(OC)c([C@@H]2C(C#N)=C(N)Oc3cc(C)n(Cc4ccccn4)c(=O)c32)c1	x	-1%	x	x	x
COc1cccc(CN(C)C(=O)c2cccc(S(=O)(=O)N3CCN(Cc4ccccc4)CC3)c2)c1OC	u	u	-8%	u	-22%
COc1ccc(OC)c(C(=O)/C=C/c2ccccc2C(F)(F)F)c1	20µM*	u	x	u	x
COc1ccc(CN(C(=O)/C=C/C(=O)c2ccc(OC)cc2O)C(C(=O)NC2CCCCC2)c2ccncc2)cc1 (stereo not given)	2%	u	-14%	u	u
